Measurements: PubChem BioAssay AID1159580 (chemical genetic matrix, 2015)
Among all 5,500 compounds or so, about 2,000 (36%) were called active. Inconclusive results (about 18%) are left out. No stated cut-off is given here; in the data, active means normalized growth mostly below about 0.91 (no sharp cut-off); inconclusive means no clear call, values can overlap the other calls; inactive means mostly above about 0.92. Some of the results follow.

Assay: chemical genetic growth profiling, strain panel (AID 1159580);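 further: tested at 20 µM; growth read once vehicle control cultures reached saturation at 30 °C; 1 = growth at the plate median or of vehicle wells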
Conditions: growth OD

Measured: normalized growth

C#CC1(O)CCC2C3CCC4=CC(=O)CCC4(C)C3CCC21C (stereo unspecified)
inactive: S. cerevisiae deletion strains, locus YKL009W, strain mrt4, stronger effect = lower value 0.945 | S. cerevisiae deletion strains, locus YKL068W, stronger effect = lower value 0.991 | S. cerevisiae deletion strains, locus YKL085W, strain MDH1 (second series), stronger effect = lower value 0.99 | S. cerevisiae deletion strains, locus YKL085W, strain MDH1, stronger effect = lower value 0.99 | S. cerevisiae deletion strains, locus YKL160W, strain elf1, stronger effect = lower value 0.979 | S. cerevisiae deletion strains, locus YKL190W, strain CNB1, stronger effect = lower value 0.997 | S. cerevisiae deletion strains, locus YKR001C, strain vps1, stronger effect = lower value 0.99 | S. cerevisiae deletion strains, locus YKR026C, strain gcn3, stronger effect = lower value 0.991 | S. cerevisiae deletion strains, locus YKR091W, strain srl3, stronger effect = lower value 0.977 | S. cerevisiae deletion strains, locus YLL001W, strain dnm1, stronger effect = lower value 1 | S. cerevisiae deletion strains, locus YLL026W, stronger effect = lower value 0.986 | S. cerevisiae deletion strains, locus YLL041C, strain sdh2, stronger effect = lower value 0.998 | S. cerevisiae deletion strains, locus YLR027C, strain aat2, stronger effect = lower value 0.986 | S. cerevisiae deletion strains, locus YLR039C, strain RIC1, stronger effect = lower value 1.31 | S. cerevisiae deletion strains, locus YLR058C, strain SHM2, stronger effect = lower value 0.986 | S. cerevisiae deletion strains, locus YLR102C, strain apc9, stronger effect = lower value 0.978 | S. cerevisiae deletion strains, locus YLR113W, strain HOG1, stronger effect = lower value 1.03 | S. cerevisiae deletion strains, locus YLR221C, strain rsa3, stronger effect = lower value 1 | S. cerevisiae deletion strains, locus YLR258W, strain gsy2, stronger effect = lower value 0.983 | S. cerevisiae deletion strains, locus YLR262C, strain YPT6 (second series), stronger effect = lower value 1.05 | S. cerevisiae deletion strains, locus YLR262C, strain YPT6, stronger effect = lower value 1.2 | S. cerevisiae deletion strains, locus YLR268W, strain sec22, stronger effect = lower value 0.987 | S. cerevisiae deletion strains, locus YLR320W, strain mms22, stronger effect = lower value 0.997 | S. cerevisiae deletion strains, locus YLR330W, strain CHS5, stronger effect = lower value 0.988 | S. cerevisiae deletion strains, locus YLR342W, strain FKS1 (second series), stronger effect = lower value 0.909 | S. cerevisiae deletion strains, locus YLR342W, strain FKS1, stronger effect = lower value 0.988 | S. cerevisiae deletion strains, locus YLR357W, strain rsc2, stronger effect = lower value 1 | S. cerevisiae deletion strains, locus YLR370C, strain arc18, stronger effect = lower value 0.975 | S. cerevisiae deletion strains, locus YLR371W, strain rom2, stronger effect = lower value 0.987 | S. cerevisiae deletion strains, locus YLR384C, strain iki3, stronger effect = lower value 0.99 | S. cerevisiae deletion strains, locus YLR418C, strain cdc73, stronger effect = lower value 0.921 | S. cerevisiae deletion strains, locus YML016C, strain PPZ1, stronger effect = lower value 0.989 | S. cerevisiae deletion strains, locus YML032C, strain rad52, stronger effect = lower value 0.99 | S. cerevisiae deletion strains, locus YML120C, strain ndi1, stronger effect = lower value 0.99 | S. cerevisiae deletion strains, locus YML124C, strain tub3, stronger effect = lower value 0.991 | S. cerevisiae deletion strains, locus YMR058W, strain fet3, stronger effect = lower value 0.948 | S. cerevisiae deletion strains, locus YMR078C, strain ctf18, stronger effect = lower value 0.976 | S. cerevisiae deletion strains, locus YMR125W, strain sto1, stronger effect = lower value 0.967 | S. cerevisiae deletion strains, locus YMR129W, stronger effect = lower value 0.988 | S. cerevisiae deletion strains, locus YMR205C, strain PFK2, stronger effect = lower value 0.991 | S. cerevisiae deletion strains, locus YMR223W, strain ubp8, stronger effect = lower value 0.957 | S. cerevisiae deletion strains, locus YMR231W, strain pep5, stronger effect = lower value 0.997 | S. cerevisiae deletion strains, locus YMR263W, strain SAP30, stronger effect = lower value 1.01 | S. cerevisiae deletion strains, locus YMR307W, strain GAS1, stronger effect = lower value 1.14 | S. cerevisiae deletion strains, locus YNL067W, strain RPL9B, stronger effect = lower value 1.02 | S. cerevisiae deletion strains, locus YNL071W, strain lat1, stronger effect = lower value 1 | S. cerevisiae deletion strains, locus YNL153C, strain GIM3, stronger effect = lower value 1.04 | S. cerevisiae deletion strains, locus YNL183C, strain NPR1, stronger effect = lower value 0.955 | S. cerevisiae deletion strains, locus YNL209W, strain ssb2, stronger effect = lower value 0.988 | S. cerevisiae deletion strains, locus YNL233W, strain BNI4, stronger effect = lower value 1.02 | S. cerevisiae deletion strains, locus YNL248C, strain rpa49, stronger effect = lower value 0.987 | S. cerevisiae deletion strains, locus YNL250W, strain rad50, stronger effect = lower value 0.978 | S. cerevisiae deletion strains, locus YNL271C, strain bni1, stronger effect = lower value 0.979 | S. cerevisiae deletion strains, locus YNL298W, strain CLA4, stronger effect = lower value 0.954 | S. cerevisiae deletion strains, locus YNL322C, strain KRE1 (second series), stronger effect = lower value 1 | S. cerevisiae deletion strains, locus YNR049C, strain mso1, stronger effect = lower value 0.965 | S. cerevisiae deletion strains, locus YNR052C, strain pop2, stronger effect = lower value 0.966 | S. cerevisiae deletion strains, locus YOL147C, strain pex11, stronger effect = lower value 0.994 | S. cerevisiae deletion strains, locus YOR001W, strain rrp6, stronger effect = lower value 0.998 | S. cerevisiae deletion strains, locus YOR061W, strain CKA2, stronger effect = lower value 0.986 | S. cerevisiae deletion strains, locus YOR069W, strain VPS5, stronger effect = lower value 0.981 | S. cerevisiae deletion strains, locus YOR070C, strain gyp1, stronger effect = lower value 0.992 | S. cerevisiae deletion strains, locus YOR080W, strain dia2, stronger effect = lower value 0.972 | S. cerevisiae deletion strains, locus YOR083W, strain WHI5, stronger effect = lower value 0.948 | S. cerevisiae deletion strains, locus YOR106W, strain vam3, stronger effect = lower value 0.965 | S. cerevisiae deletion strains, locus YOR136W, strain idh2, stronger effect = lower value 0.977 | S. cerevisiae deletion strains, locus YOR144C, strain elg1, stronger effect = lower value 0.975 | S. cerevisiae deletion strains, locus YOR231W, strain MKK1, stronger effect = lower value 1.02 | S. cerevisiae deletion strains, locus YOR265W, strain rbl2, stronger effect = lower value 0.988 | S. cerevisiae deletion strains, locus YOR290C, strain snf2, stronger effect = lower value 0.974 | S. cerevisiae deletion strains, locus YOR316C, strain cot1, stronger effect = lower value 0.979 | S. cerevisiae deletion strains, locus YPL051W, strain arl3, stronger effect = lower value 1.01 | S. cerevisiae deletion strains, locus YPL078C, strain atp4, stronger effect = lower value 0.987 | S. cerevisiae deletion strains, locus YPL106C, strain sse1, stronger effect = lower value 0.985 | S. cerevisiae deletion strains, locus YPL240C, strain hsp82, stronger effect = lower value 0.988 | S. cerevisiae deletion strains, locus YPL241C, strain CIN2, stronger effect = lower value 0.99 | S. cerevisiae deletion strains, locus YPL256C, strain CLN2, stronger effect = lower value 0.994 | S. cerevisiae deletion strains, locus YPR119W, strain clb2, stronger effect = lower value 0.983 | S. cerevisiae deletion strains, locus YPR141C, strain kar3, stronger effect = lower value 0.982 | S. cerevisiae deletion strains, locus YPR163C, strain tif3, stronger effect = lower value 0.977 | S. cerevisiae deletion strains, locus YPR167C, strain met16, stronger effect = lower value 0.97 | S. cerevisiae deletion strains, strain wtn01, stronger effect = lower value 0.955 | S. cerevisiae strains, strain wild type, stronger effect = lower value 0.99
active: S. cerevisiae deletion strains, locus YNL307C, strain MCK1, stronger effect = lower value 0.906 | S. cerevisiae deletion strains, locus YOR184W, strain ser1, stronger effect = lower value 0.87 | S. cerevisiae deletion strains, locus YOR270C, strain vph1, stronger effect = lower value 0.727
